# Experimental data reported in PubChem BioAssay (Tox21).
# Values without a mark were called inactive. Inconclusive results are not listed. Where a call stands in place of a potency, no number is given. Calls of active or inactive are those of the source. Unless noted, the call rests on the fitted dose curve.
# Legend:
# [1] = qHTS assay to identify small molecule agonists of the estrogen receptor beta (ER-beta) signaling pathway - cell viability counter screen (AID 1259380; active means well fitted curve in the direction sought with a large enough effect in the repeat runs; an effect the other way counts as inactive or inconclusive; further: nearly all actives have a fitted effect of over 30% in size; further: potency means the concentration at half of the fitted maximal effect)
# Procedure, shortened: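 Luminescence read-out (CellTiter-Glo, 30 min, room temp) taken in the same wells as the beta-lactamase reporter assay; ER-beta-UAS-bla HEK293T cells exposed to DMSO-dissolved compounds for 16 hr at 37C in 2% charcoal-stripped FBS medium.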
# [2] = molecular target: Androgen receptor (Homo sapiens) (UniProt P10275); assay: qHTS assay to identify small molecule agonists of the androgen receptor (AR) signaling pathway in the presence of an antagonist (AID 1259381); further: nearly all actives have a fitted effect of over 15% in size
# Androgen receptor (Homo sapiens), sequence (P10275 whole entry, looked up): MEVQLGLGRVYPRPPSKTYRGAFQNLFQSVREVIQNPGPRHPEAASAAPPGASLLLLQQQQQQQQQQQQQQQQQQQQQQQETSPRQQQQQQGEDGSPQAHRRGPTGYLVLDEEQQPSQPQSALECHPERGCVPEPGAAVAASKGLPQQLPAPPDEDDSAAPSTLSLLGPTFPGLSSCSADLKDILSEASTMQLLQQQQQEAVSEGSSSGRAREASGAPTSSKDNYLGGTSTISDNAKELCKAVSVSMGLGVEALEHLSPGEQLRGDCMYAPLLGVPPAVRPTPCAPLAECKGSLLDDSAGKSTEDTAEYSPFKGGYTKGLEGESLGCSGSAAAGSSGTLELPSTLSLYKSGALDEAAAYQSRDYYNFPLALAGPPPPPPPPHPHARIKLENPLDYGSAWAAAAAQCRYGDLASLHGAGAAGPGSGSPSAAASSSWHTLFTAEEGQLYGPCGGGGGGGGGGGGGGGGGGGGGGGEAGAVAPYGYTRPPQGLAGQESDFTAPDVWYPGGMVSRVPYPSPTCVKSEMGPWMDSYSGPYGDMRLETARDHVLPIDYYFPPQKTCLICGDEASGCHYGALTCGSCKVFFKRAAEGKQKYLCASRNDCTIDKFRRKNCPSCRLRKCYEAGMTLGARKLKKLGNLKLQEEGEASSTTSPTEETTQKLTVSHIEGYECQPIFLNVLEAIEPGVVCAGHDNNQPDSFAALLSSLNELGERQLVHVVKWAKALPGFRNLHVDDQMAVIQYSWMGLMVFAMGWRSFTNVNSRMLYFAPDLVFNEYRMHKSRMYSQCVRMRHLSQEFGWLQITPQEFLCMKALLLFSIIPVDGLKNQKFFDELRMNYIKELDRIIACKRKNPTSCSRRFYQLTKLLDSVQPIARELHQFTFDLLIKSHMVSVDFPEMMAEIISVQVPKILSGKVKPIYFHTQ
# Procedure, shortened: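 Luciferase read-out (ONE-Glo, 30min room temperature) in MDA-kb2 MMTV-reporter cells; agonist mode run in presence of AR antagonist nilutamide, 3.0uM final. Compounds tested as 15-point series, 16hr exposure at 37C, 0% CO2.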
# [3] = qHTS assay to identify small molecule antagonists of the estrogen receptor beta (ER-beta) signaling pathway - cell viability counter screen (AID 1259382; active means well fitted curve in the direction sought with a large enough effect in the repeat runs; an effect the other way counts as inactive or inconclusive; further: nearly all actives have a fitted effect of over 55% in size; further: potency means the concentration at half of the fitted maximal effect;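 on activity change, negative = cytotoxicity: HEK293T cells carrying ER-beta-UAS-bla reporter stimulated with estradiol; series mostly up to about 92 µM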)
# Procedure, shortened: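 Luminescent ATP read-out (CellTiter-Glo, 30 min, RT) taken in the same wells as the bla reporter assay. HEK293T ER-beta-UAS-bla cells in 2% charcoal-stripped FBS were exposed to compounds with 1nM E2 for 16 hr at 37C.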
# [4] = qHTS assay to identify small molecule agonists or antagonists of the thyroid stimulating hormone receptor (TSHR) signaling pathway - wild type cell line counter screen (AID 1259384); further: potency means the concentration at half of the fitted maximal effect
# Procedure, shortened: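 Wild-type Hek293 cells, 800/well, 18 h at 37C, then compound with Ro20-1724 for 30 min RT. cAMP by HTRF (cAMP-d2/anti-cAMP cryptate), 1 h RT, fluorescence read. 15 concentrations, triplicates.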
# [5] = molecular target: Thyrotropin receptor (Homo sapiens) (UniProt P16473); assay: qHTS assay to identify small molecule antagonists of the thyroid stimulating hormone receptor (TSHR) signaling pathway (AID 1259385); further: nearly all actives have a fitted effect of over 20% in size; further: potency means the concentration at half of the fitted maximal effect
# Thyrotropin receptor (Homo sapiens), sequence (P16473 whole entry, looked up): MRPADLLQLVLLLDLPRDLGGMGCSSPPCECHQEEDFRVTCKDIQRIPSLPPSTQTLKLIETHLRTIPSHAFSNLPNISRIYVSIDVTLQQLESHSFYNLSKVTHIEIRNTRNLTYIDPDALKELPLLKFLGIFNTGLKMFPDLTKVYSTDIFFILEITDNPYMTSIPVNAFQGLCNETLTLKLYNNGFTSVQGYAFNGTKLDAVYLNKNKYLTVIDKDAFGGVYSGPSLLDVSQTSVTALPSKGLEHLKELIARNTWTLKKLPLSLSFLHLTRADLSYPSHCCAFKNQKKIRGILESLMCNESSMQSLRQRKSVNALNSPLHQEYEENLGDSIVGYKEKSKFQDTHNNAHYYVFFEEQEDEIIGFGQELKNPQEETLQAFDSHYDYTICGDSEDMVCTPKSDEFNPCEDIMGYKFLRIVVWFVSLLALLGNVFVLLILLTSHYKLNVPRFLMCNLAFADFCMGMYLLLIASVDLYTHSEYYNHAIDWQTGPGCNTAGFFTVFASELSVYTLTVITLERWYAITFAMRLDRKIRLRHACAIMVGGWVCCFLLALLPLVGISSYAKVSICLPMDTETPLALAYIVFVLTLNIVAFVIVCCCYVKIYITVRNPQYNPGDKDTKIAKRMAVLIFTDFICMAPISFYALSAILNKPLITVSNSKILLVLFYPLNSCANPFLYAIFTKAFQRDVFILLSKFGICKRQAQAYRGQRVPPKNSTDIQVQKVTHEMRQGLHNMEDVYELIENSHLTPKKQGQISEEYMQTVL
# Procedure, shortened: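 TSHR-HEK293 cells (800/well) plated 18 h, then compounds with Ro20-1724 and TSH at 1.5 ng/mL final, 30 min at room temperature. cAMP quantified by HTRF (cAMP-d2/anti-cAMP-cryptate, 1 h); 15 concentrations in triplicate.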
# [6] = qHTS assay to identify small molecule agonists of the estrogen receptor alpha (ER-alpha) signaling pathway in the presence of an antagonist - cell viability counter screen (AID 1259386; active means well fitted curve in the direction sought with a large enough effect in the repeat runs; an effect the other way counts as inactive or inconclusive;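 further: series mostly up to about 92 µM; cells exposed to compounds for 22 h at 37 °C before the viability read; nearly all actives have a fitted effect of over 30% in size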)
# Procedure, shortened: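 Read-out: CellTiter-Fluor fluorescence after 1hr reagent incubation, measured in the same wells as the luciferase readout. VM7Luc4E2 cells were exposed to 15 compound concentrations with 10.0nM ICI-182,780 for 22hr at 37C.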
# [7] = molecular target: Progesterone receptor (Homo sapiens) (UniProt P06401); assay: qHTS assay to identify small molecule agonists of the progesterone receptor (PR) signaling pathway (AID 1346784); further: nearly all actives have a fitted effect of over 30% in size
# Progesterone receptor (Homo sapiens), sequence (P06401 whole entry, looked up): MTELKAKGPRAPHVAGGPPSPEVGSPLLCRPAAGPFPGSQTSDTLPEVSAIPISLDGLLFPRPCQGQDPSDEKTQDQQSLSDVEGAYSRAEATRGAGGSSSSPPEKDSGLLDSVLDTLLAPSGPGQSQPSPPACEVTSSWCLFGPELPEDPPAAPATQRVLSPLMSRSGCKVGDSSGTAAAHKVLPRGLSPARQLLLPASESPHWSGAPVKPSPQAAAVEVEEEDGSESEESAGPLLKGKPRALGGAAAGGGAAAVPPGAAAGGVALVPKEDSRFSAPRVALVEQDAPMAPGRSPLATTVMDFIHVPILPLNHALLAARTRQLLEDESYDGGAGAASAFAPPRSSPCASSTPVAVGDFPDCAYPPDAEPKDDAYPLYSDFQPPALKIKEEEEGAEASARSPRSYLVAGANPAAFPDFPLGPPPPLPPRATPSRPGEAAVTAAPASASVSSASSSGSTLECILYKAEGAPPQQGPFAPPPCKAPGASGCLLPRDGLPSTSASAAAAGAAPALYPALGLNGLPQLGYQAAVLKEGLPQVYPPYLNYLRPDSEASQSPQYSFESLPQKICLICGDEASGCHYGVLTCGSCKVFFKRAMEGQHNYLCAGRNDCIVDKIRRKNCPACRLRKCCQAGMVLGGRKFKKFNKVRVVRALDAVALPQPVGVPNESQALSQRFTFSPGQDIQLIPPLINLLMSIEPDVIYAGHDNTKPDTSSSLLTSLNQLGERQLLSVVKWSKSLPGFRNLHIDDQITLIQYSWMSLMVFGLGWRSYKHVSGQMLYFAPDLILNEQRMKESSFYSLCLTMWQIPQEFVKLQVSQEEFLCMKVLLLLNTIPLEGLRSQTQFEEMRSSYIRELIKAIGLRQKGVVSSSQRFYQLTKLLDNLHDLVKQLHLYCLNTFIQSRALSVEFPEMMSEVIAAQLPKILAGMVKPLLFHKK
# Procedure, shortened: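 Beta-lactamase reporter read-out: after 16 hr compound treatment at 37C and a further 2 hr at room temperature with LiveBLAzer B/G FRET substrate, fluorescence was measured in PR-UAS-bla HEK 293T cells grown in 2% charcoal-stripped serum.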
# [8] = molecular target: Progesterone receptor (Homo sapiens) (UniProt P06401); assay: qHTS assay to identify small molecule antagonists of the progesterone receptor (PR) signaling pathway (AID 1346795; active means well fitted inhibition curve with a large enough effect in the signal ratio in the repeat runs, not every such curve was filed as active; the % refers to the signal ratio; further: potency means the concentration at half of the fitted maximal effect)
# Procedure, shortened: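 Read-out is fluorescence from the LiveBLAzer B/G FRET substrate, cleaved by a UAS-controlled beta-lactamase in PR-UAS-bla HEK293T cells after 16 hr exposure to compound plus 1 nM promegestone (final), followed by 2 hr at room temperature.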
# [9] = qHTS assay to identify small molecule antagonists of the progesterone receptor (PR) signaling pathway - cell viability counter screen (AID 1346798; active means well fitted curve in the direction sought with a large enough effect in the repeat runs; an effect the other way counts as inactive or inconclusive; further: nearly all actives have a fitted effect of over 50% in size; further: potency means the concentration at half of the fitted maximal effect;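 on activity change, negative = cytotoxicity: HEK293T PR-UAS-bla cells stimulated with the agonist R5020; series mostly up to about 92 µM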)
# Procedure, shortened: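 HEK293T PR-UAS-bla, 2% charcoal-stripped FBS; 4 hr pre-plate; cpd + R5020, 16 h 37C; LiveBLAzer read first; then CellTiter-Glo 30 min RT, luminescence.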
# [10] = molecular target: Estrogen receptor (Homo sapiens) (UniProt P03372); assay: qHTS assay to identify small molecule agonists of the estrogen receptor alpha (ER-alpha) signaling pathway in the presence of an antagonist (AID 1259383); further: top concentration of the series differs between compounds; nearly all actives have a fitted effect of over 15% in size
# Estrogen receptor (Homo sapiens), sequence (P03372 whole entry, looked up): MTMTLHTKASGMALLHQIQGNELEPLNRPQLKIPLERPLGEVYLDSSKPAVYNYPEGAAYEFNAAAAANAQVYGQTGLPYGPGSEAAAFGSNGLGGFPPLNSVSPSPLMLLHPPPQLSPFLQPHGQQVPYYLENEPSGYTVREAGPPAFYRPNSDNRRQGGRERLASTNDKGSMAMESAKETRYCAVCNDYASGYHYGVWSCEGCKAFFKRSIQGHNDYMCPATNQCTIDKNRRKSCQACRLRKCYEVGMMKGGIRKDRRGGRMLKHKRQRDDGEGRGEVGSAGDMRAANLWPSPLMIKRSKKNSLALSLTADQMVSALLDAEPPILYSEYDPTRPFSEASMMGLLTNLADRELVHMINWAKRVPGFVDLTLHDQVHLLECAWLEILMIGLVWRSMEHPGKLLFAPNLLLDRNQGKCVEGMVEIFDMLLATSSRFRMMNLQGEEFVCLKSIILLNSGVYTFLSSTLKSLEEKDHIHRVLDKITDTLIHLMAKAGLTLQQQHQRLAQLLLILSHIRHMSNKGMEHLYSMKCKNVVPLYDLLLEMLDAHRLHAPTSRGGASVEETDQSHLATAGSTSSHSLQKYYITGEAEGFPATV
# Procedure, shortened: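 Luciferase luminescence (ONE-Glo, 30min at room temperature) measured in VM7Luc4E2 cells after 22hr compound exposure at 15 concentrations, with 10.0nM ICI-182,780 final present; cells express endogenous ER-alpha and carry four EREs upstream of luciferase.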
compound,measurement,setting,value
CCN(CCC#N)c1ccc(N=Nc2ccc([N+](=O)[O-])cc2)cc1,Potency,[1],inactive
same,Potency,[2],inactive
same,Potency,[3],inactive
same,Potency,[4],inactive
same,Potency,[5],inactive
same,Potency,[6],inactive
same,outcome,[7],inactive
same,Potency,[8],inactive
same,Potency,[9],inactive
C/C(=N\[Si](C)(C)C)O[Si](C)(C)C,Potency,[1],inactive
same,Potency,[2],inactive
same,Potency,[3],inactive
same,Potency,[10],inactive
same,outcome,[7],inactive
same,Potency,[8],inactive
same,Potency,[9],inactive
CC/C(=C(/c1ccc(O)cc1)c1ccc(OCCN(C)C)cc1)c1ccccc1,Potency,[1],32 µM (active)
same,Potency,[2],inactive
same,Potency,[3],28.5 µM (active)
same,Potency,[4],inactive
same,Potency,[5],inactive
same,Potency,[9],32 µM (active)
Cc1ccc2sc3cccc(C)c3c2c1,Potency,[1],inactive
same,Potency,[2],inactive
same,Potency,[3],inactive
same,Potency,[10],inactive
same,Potency,[4],inactive
same,Potency,[5],inactive
same,Potency,[6],inactive
same,outcome,[7],inactive
same,Potency,[9],inactive
Oc1ccc2c(c1)CCC2,Potency,[1],inactive
same,Potency,[2],inactive
same,Potency,[3],inactive
same,Potency,[10],inactive
same,Potency,[6],inactive
same,Potency,[9],inactive
O=C(CCCCCCCCc1cccnc1)N1CCC(C=C(c2ccccc2)c2ccccc2)CC1,Potency,[1],21.7 µM (active)
same,Potency,[2],inactive
same,Potency,[3],24.3 µM (active)
same,Potency,[4],inactive
same,Potency,[5],inactive
same,Potency,[8],21.7 µM (active)
same,Potency,[9],30.6 µM (active)
CCn1c2ccccc2c2ccccc21,Potency,[1],inactive
same,Potency,[2],inactive
same,Potency,[3],inactive
same,Potency,[10],inactive
same,Potency,[4],inactive
same,Potency,[5],inactive
same,outcome,[7],inactive
same,Potency,[8],inactive
same,Potency,[9],inactive
C=Cc1ccncc1,Potency,[1],inactive
same,Potency,[2],inactive
same,Potency,[3],inactive
same,Potency,[4],inactive
same,Potency,[5],inactive
same,Potency,[6],inactive
same,outcome,[7],inactive
same,Potency,[8],inactive
same,Potency,[9],inactive
Cc1ccc(S(=O)(=O)C(I)I)cc1,Potency,[1],21.7 µM (active)
same,Potency,[2],inactive
same,Potency,[3],30.6 µM (active)
same,Potency,[4],9.69 µM (active)
same,Potency,[5],68.6 µM (active)
COC(=O)c1ccc([N+](=O)[O-])cc1,Potency,[1],inactive
same,Potency,[2],inactive
same,Potency,[3],inactive
same,Potency,[4],inactive
same,Potency,[5],inactive
same,Potency,[9],inactive
Cc1ccc(C2OC[C@@H]3OC(c4ccc(C)cc4)O[C@H]([C@H](O)CO)[C@@H]3O2)cc1 (stereo partly specified),Potency,[1],inactive
same,Potency,[2],inactive
same,Potency,[3],inactive
same,Potency,[10],inactive
same,Potency,[5],inactive
same,outcome,[7],inactive
same,Potency,[8],inactive
same,Potency,[9],inactive
COCCC(=O)OC,Potency,[1],inactive
same,Potency,[2],inactive
same,Potency,[3],inactive
same,Potency,[10],inactive
same,Potency,[4],inactive
same,Potency,[5],inactive
same,Potency,[6],inactive
same,outcome,[7],inactive
CC(CC(C)(C)C)CC(C)(C)CC(C)(C)C (stereo unspecified),Potency,[1],inactive
same,Potency,[2],inactive
same,Potency,[3],inactive
same,Potency,[4],inactive
same,Potency,[5],inactive
same,Potency,[6],inactive
same,Potency,[9],inactive
CN(C)CCOc1ccc(/C(=C(/CCCl)c2ccccc2)c2ccccc2)cc1,Potency,[1],40.5 µM (active)
same,Potency,[2],inactive
same,Potency,[3],45.5 µM (active)
same,Potency,[4],inactive
same,Potency,[5],40.5 µM (active)
same,Potency,[9],51 µM (active)
Nc1ccc2c(S(=O)(=O)O)cccc2c1S(=O)(=O)O,Potency,[1],inactive
same,Potency,[2],inactive
same,Potency,[3],inactive
same,Potency,[4],inactive
same,Potency,[5],inactive
same,Potency,[6],inactive
same,outcome,[7],inactive
same,Potency,[8],inactive
same,Potency,[9],inactive
CCc1cccc(C)c1N(C(=O)CS(=O)(=O)O)C(C)COC (stereo unspecified),Potency,[1],inactive
same,Potency,[2],inactive
same,Potency,[3],inactive
same,Potency,[10],inactive
same,Potency,[4],inactive
same,Potency,[5],inactive
same,Potency,[6],inactive
same,outcome,[7],inactive
same,Potency,[8],inactive
same,Potency,[9],inactive
CN1CCN(C)CC1,Potency,[1],inactive
same,Potency,[2],inactive
same,Potency,[3],inactive
same,Potency,[10],inactive
same,Potency,[5],inactive
same,Potency,[6],inactive
same,outcome,[7],inactive
same,Potency,[8],inactive
same,Potency,[9],inactive
Clc1ccc2c(Cl)ccnc2c1,Potency,[1],inactive
same,Potency,[2],inactive
same,Potency,[3],inactive
same,Potency,[4],inactive
same,Potency,[5],inactive
same,outcome,[7],inactive
same,Potency,[8],inactive
same,Potency,[9],inactive
O=C1CCC(=O)N1,Potency,[1],inactive
same,Potency,[2],inactive
same,Potency,[3],inactive
same,Potency,[10],inactive
same,Potency,[4],inactive
same,Potency,[5],inactive
same,Potency,[6],inactive
same,outcome,[7],inactive
same,Potency,[8],inactive
same,Potency,[9],inactive
C/C=C/C(=O)C1=C(C)C=CCC1(C)C,Potency,[1],inactive
same,Potency,[2],inactive
same,Potency,[3],inactive
same,Potency,[10],inactive
same,Potency,[4],inactive
same,Potency,[5],inactive
same,Potency,[6],inactive
same,outcome,[7],inactive
same,Potency,[8],inactive
same,Potency,[9],inactive
CSc1nnc(C(C)(C)C)c(=O)[nH]1,Potency,[1],inactive
same,Potency,[2],inactive
same,Potency,[3],inactive
same,Potency,[10],inactive
same,outcome,[7],inactive
same,Potency,[8],inactive
Clc1cccc(Cl)n1,Potency,[1],inactive
same,Potency,[2],inactive
same,Potency,[3],inactive
same,Potency,[10],inactive
same,Potency,[6],inactive
same,outcome,[7],inactive
same,Potency,[9],inactive
O=C1c2ccccc2C(=O)c2c(Cl)cccc21,Potency,[1],32.4 µM (active)
same,Potency,[2],inactive
same,Potency,[3],inactive
same,Potency,[10],inactive
same,Potency,[4],inactive
same,Potency,[5],inactive
same,Potency,[6],inactive
same,outcome,[7],inactive
same,Potency,[8],inactive
same,Potency,[9],inactive
CC1=CC[C@@H](C(C)(C)O)CC1,Potency,[1],inactive
same,Potency,[2],inactive
same,Potency,[3],inactive
same,Potency,[10],inactive
same,Potency,[5],inactive
same,Potency,[6],inactive
same,outcome,[7],inactive
same,Potency,[9],inactive
COc1cc2ncnc(Nc3cccc(Cl)c3)c2cc1OC,"activity change, negative = cytotoxicity",[1],-15.7% [at 19 µM]
same,activation,[2],-2.82% [at 19 µM]
same,"activity change, negative = cytotoxicity",[3],0.759% [at 19 µM]
same,activation,[10],-1.36% [at 19 µM]
same,"activity change, negative = inhibition",[5],1.54% [at 19 µM]
same,"activity change, negative = cytotoxicity",[6],-5.87% [at 19 µM]
same,activation,[7],-0.0125% [at 19 µM]
